High-throughput results deposited in PubChem BioAssay by National Center for Advancing Translational Sciences (NCATS).
Giardia kill = Giardia lamblia killing; activity change, % at 7.66 µM, hits read low; Giardia lamblia trophozoite viability; hit rate 0.15% among 340,000; in the data active = activity change below about -80%; inconclusive = between about -30% and that limit;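 also: parasites exposed to compound for two days anaerobically before the ATP read; % is scaled to controls: 0 for no effect and ±100 for the full control effect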
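Anaerobic 48 hrs incubation at 37 deg C of 100 trophozoites/well with test compounds; ATPLite 1-Step luminescence, 15-30 min RT, reports cellular ATP as viability.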
HT1080 IDH1KD tx = toxicity to HT-1080 IDH1 knockdown cells (counter line). AID 686971. HT-1080 IDH1 knockdown viability, ATP luminescence, 48 h. hit rate 2% among 360,000. Potency, µM (series often up to 46.1 µM), for the others: top-dose activity, negative = toxicity, usual class: cytotoxic;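 also: potency is read from the fitted curve at half-maximal effect; 0% = DMSO wells and -100% = cell-free medium wells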
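Knockdown cells (IDH1KD HT-1080) received compounds 2 h after plating at 750 cells/well and were kept 48 h at 37 °C in 5% FBS RPMI. A CellTiter-Glo luminescence read gave % activity for curve fitting.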
HT1080-NT tox = kills 2HG-producing HT-1080-NT fibrosarcoma cells. HT-1080-NT fibrosarcoma viability, CellTiter-Glo ATP luminescence, 48 h. Potency, µM (highest dose often 46.1 µM), for inactives: top-dose activity, negative = less viability, hits mostly cytotoxic. hit rate 1.6% among 360,000. AID 686970;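 also: NT is the 2HG producing partner of a matched IDH1 knockdown line; potency is read from the fitted curve at half-maximal effect; 0% = DMSO-treated cells and -100% = media-only wells without cells; nearly all actives have a fitted effect of over 55% in size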
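750 cells/well, RPMI + 5% FBS; 2 h settle, compound pin-transfer, 48 h at 37 degrees C. CellTiter-Glo 10 min RT, luminescence. Normalized to DMSO and media-only wells.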
HepG2 tox = counter-screen for TGF-b inhibitors: cytotoxicity in HepG2 cells | HepG2 CAGA-GFP viability, ATP luminescence, 18 h | hit rate 0.76% among 410,000 | Potency, µM (titrated, usually from 46.1 µM), for inactives: at the highest dose activity change, negative = cytotoxicity, hits mostly cytotoxic | AID 588856; also: potency is read from the fitted curve at half-maximal effect
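CellTiter-Glo luminescence gave cytotoxicity after 18 hours at 37 degrees C. The cells were HepG2 CAGA-GFP in 1% FBS DMEM, stimulated with 500 pg/mL TGF-beta after compound addition. %Activity was normalised to no-cell wells (complete cell-killing) and DMSO (no toxicity), and curves were fitted and classified.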
IL1B secr inh = inflammasome signaling inhibition, IL-1 beta readout; THP-1 LPS/ATP IL-1B secretion, AlphaLISA, 16 h; active compounds read low; activity change, % at 57.5 µM; hit rate 4.7% among 360,000; in the data active = activity change below about -50%; inconclusive = mostly about -30% to -49%; also: % is scaled to controls: 0 for no effect and ±100 for the full control effect
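Secreted IL-1B measured by AlphaLISA bead assay after 16 h compound exposure of THP-1 cells; compounds (final up to 57.5 uM) added 1 h before LPS (250 ng/mL) and ATP (1.25 mM) stimulation; lower signal means less secretion.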
TGFb SMAD3 inh = TGF-b pathway inhibition | AID 588855 | hit rate 1.2% among 410,000 | Potency, µM (series often up to 46.1 µM), without a hit: at the top dose activity, negative = inhibition, usual class: inhibitors | HepG2 CAGA-GFP TGF-b/SMAD3 reporter, GFP fluorescence, 18 h; TGF-beta stimulated, 500 pg/mL final; also: potency is read from the fitted curve at half-maximal effect; % is scaled to controls: 0 for no effect and ±100 for the full control effect; nearly all actives have a fitted effect of over 65% in size
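Inhibition was scored as loss of TGF-beta-induced (500 pg/mL final, 18 hours, 37 degrees C) GFP in HEPG2 cells carrying a CAGA-GFP reporter, in DMEM with 1% FBS. Well GFP was summed per cell; Activity was normalised to unstimulated and stimulated DMSO wells, then concentration-response fitting.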
* hit, by the source's call; ? = inconclusive; nt = no result given; ! = not active in a repeat; [ ] = dose if it differs, or a comment. An excerpt weighted towards active compounds, which were near 6.5% of everything screened. Unless noted, calls follow the shape of the dose curve; as a rule, active = well fitted curve in the direction sought with a large enough effect; inconclusive = small, poorly fitted or top-dose-only effect, or another doubt; inactive = no such curve, though single readings can be large; an effect the other way counts as inactive or inconclusive.

SMILES | Giardia kill | HT1080 IDH1KD tx | HT1080-NT tox | HepG2 tox | IL1B secr inh | TGFb SMAD3 inh
COCCNC(=S)N(Cc1cccs1)Cc1cc2cccc(C)c2[nH]c1=O | -10 | -15% | -18% | -4% | -56* | -20%
CCCNC(=O)C1(C)CCCN(C(=O)c2ccc(OC)cc2OC)C1 (stereo not drawn) | nt | 5% | ? | -2% | 0 | 14%
CC1CCc2cc(F)ccc2N1C(=O)CCl (stereo not drawn) | 5 | ? | ? | -35% | -97* | -62%
COc1ccc(N2CCN(C(=O)c3cc4cc(Cl)ccc4[nH]3)CC2)cc1 | 23 | 3% | 1% | 1% | 22 | 0%
CCN(CC)S(=O)(=O)c1ccc(C(O)=C(C#N)c2nc3ccccc3n2C)cc1 | -14 | -6% | -16% | -1% | -72* | 3%
CCOC(=O)c1ccc(NC(=O)Cn2nnc(-c3ccccc3C)n2)cc1 | -8 | -14% | -21% | -23% | -1 | ?
COc1cccc(C(C)(O)c2nc(/C=C/c3ccccc3)cs2)c1 (stereo not drawn) | nt | -20% | -29% | -24% | 29 | 14µM*
Cc1ccc(N/N=C(\Cc2nc3ccccc3[nH]2)c2ccccc2)cc1 | -10 | 0.92µM* | 1.3µM* | -1% | 0 | ?
CCCC(=O)N1CCN(C2=NS(=O)(=O)c3ccccc32)CC1 | 6 | 4% | 1% | -18% | -9 | ?
COc1ccccc1-c1cc2nc(C)c(CCC(=O)NCc3ccc(F)cc3)c(C)n2n1 | -13 | 6% | -1% | 1% | 16 | 8%
CCOC(=O)c1oc2ccc(CNC3CCCCC3)c(Cl)c2c1C | -2 | -18%[9.24 µM] | 11µM* | -52% | -82* | ?
COC(c1ccccc1)c1nnc(CCC(=O)NCc2cccc(-n3cccn3)c2)o1 (stereo not drawn) | 7 | 21% | 9% | -12% | 28 | 5%
CCOC(=S)SCC(=O)N1CCc2cc(OC)c(OC)cc2C1C1C(=O)CC(C)(C)CC1=O (stereo not drawn) | -9 | -7% | -8% | 17% | 0 | -20%
COc1ccc(CN2C(=O)CSCC2(C)C(=O)Nc2c(C)cccc2C)cc1OC (stereo not drawn) | nt | 11% | 20% | nt | -10 | nt
COc1ccc(CC(=O)Nc2nc(-c3ccc(F)c(F)c3)cs2)cc1 | -13 | ? | 18µM* | -16% | -85* | ?
COc1ccc(CN2C(=O)C(CC(C)C)Nc3ncnc(N4CCN(c5ccccc5)CC4)c32)cc1 (stereo not drawn) | -11 | -8% | ? | -21% | -62*! | ?
CC1CC(C)CN(CCOCCSc2ccc(Cl)cc2)C1 (stereo not drawn) | 4 | ? | ? | -45% | ? | -29%
Cc1cc(NC(=O)CSc2nc(-c3ccco3)cc(C(F)(F)F)n2)no1 | -22 | 0.52µM* | 0.58µM* | 14% | 62 | 32%
c1ccc(-c2csc3ncnc(NCCCN4CCOCC4)c23)cc1 | -5 | ? | -25% | 4% | -16 | 7%
CCOc1ccc(NC(=O)C[n+]2ccc(N(C)C)cc2)cc1 | -8 | ? | 4% | 0% | 12 | 4%
COc1ccc2c(c1)CC/C(=C/c1cc(OC)c(OC)c(OC)c1)C2=O | -29 | -7% | 16% | 0.14µM* | -85* | -5%
Nc1nc(SCC(=O)Nc2cc(Cl)ccc2Cl)n[nH]1 | -3 | -1% | 0% | -9% | 48 | 0%
Cc1ccc2nc(C(=O)N3CCc4c([nH]c5ccccc45)C3c3ccccn3)cn2c1 (stereo not drawn) | 21 | -1% | -18% | -12% | -59* | ?
CCc1ccc(O)c(CNCCNCc2cc(CC)ccc2O)c1 | 10 | -17% | -30% | 16µM* | 52 | ?
Fc1ccccc1N1CCN(C2CCN(Cc3c[nH]c4ccccc34)CC2)CC1 | 15 | -6% | 7% | -1% | 4 | 1%
SMILES | Giardia kill | HT1080 IDH1KD tx | HT1080-NT tox | HepG2 tox | IL1B secr inh | TGFb SMAD3 inh
O=C(NCCCSc1ccccc1)c1cc(Br)ccc1O | 5 | 18µM* | ? | -38% | -2 | ?
N#Cc1cc(S(=O)(=O)c2ccc(Cl)cc2)c(N)[nH]c1=O | 26 | 9% | 0% | 1% | 28 | -1%
COc1ccc(Br)cc1CN1CCCC(C(=O)N2CCCCCC2)C1 (stereo not drawn) | 3 | -24% | -24% | -29% | -57* | ?
O=C(Nc1ccccc1)OC1CCCCc2cccnc21 (stereo not drawn) | -7 | -6% | 2% | 16% | -12 | -7%
CNc1nc(NCc2ccco2)c2ccccc2n1 | nt | nt | nt | -39% | nt | 2.8µM*
CCOC(=O)N1CCC(N2Cc3cccc(C(=O)Nc4ccc(F)cc4)c3C2=O)CC1 | 2 | -1% | 1% | -22% | 1 | 3%
O=[N+]([O-])c1c(C(Cl)Cl)nn(-c2ccccc2)c1N1CCOCC1 | ? | -9% | -12% | -26% | -81* | -9%
O=C(N/N=C/c1ccc([N+](=O)[O-])s1)c1ccccc1 | -90* | -13% | -10% | 13µM* | ? | 11µM*
Cc1c(C(=O)NCCSCc2ccc(Cl)cc2Cl)cccc1[N+](=O)[O-] | -1 | ? | ? | -30% | -58* | -3%
c1ccc(-c2cn(-c3ccccc3)c3ncnc(NCCCN4CCOCC4)c23)cc1 | -4 | ? | ? | -41% | -86* | 13%
Cc1cc(C)cc(Nc2cc(C(=O)NCCCN(Cc3ccccc3)C(C)C)c3ccccc3n2)c1 | nt | nt | nt | 1% | nt | -30%
CC(=O)OCC1OC(n2cc(F)c(=O)[nH]c2=O)C(OC(C)=O)C1OC(C)=O (stereo not drawn) | -1 | ? | 3% | -9% | 93 | ?
CCC(CC)C(=O)N1c2ccc(F)cc2CCC1C (stereo not drawn) | -2 | 0% | -5% | -12% | 20 | 4%
O=C(NC(c1ccc(-c2ccccc2)cc1)c1cnccn1)C1CCN(Cc2ccc3c(c2)OCO3)CC1 (stereo not drawn) | nt | 10µM* | 13µM* | -93% | -26 | ?
Cc1ccccc1C(=O)Nc1cccc(NC(=O)c2ccc(F)cc2)c1 | 2 | -18% | 1% | -10% | -50* | 0%
Cc1ccc(OCC(O)CN2CCN(Cc3ccc4c(c3)OCO4)CC2)c(C)c1 (stereo not drawn) | 4 | -30% | ? | -15% | -60*! | -18%
